High-throughput results: PubChem BioAssay, National Center for Advancing Translational Sciences (NCATS)
Most compounds without a hit are left out; they make up all but 6.2% or so of the library.
RORgamma inh – qHTS for inhibitors of ROR gamma transcriptional activity; 310,000 compounds, 5.4% hits; Drosophila S2 Gal4-RORgamma UAS-luciferase reporter, 20 h; AID 2551, 2010; Potency, µM (top dose mostly 53.6 µM), for the others: at the highest dose activity change, negative = inhibition, actives largely listed as inhibitors; further: nearly all actives have a fitted effect of over 60% in size
Target sequence (P51450 whole entry, looked up, the tested form may be a part): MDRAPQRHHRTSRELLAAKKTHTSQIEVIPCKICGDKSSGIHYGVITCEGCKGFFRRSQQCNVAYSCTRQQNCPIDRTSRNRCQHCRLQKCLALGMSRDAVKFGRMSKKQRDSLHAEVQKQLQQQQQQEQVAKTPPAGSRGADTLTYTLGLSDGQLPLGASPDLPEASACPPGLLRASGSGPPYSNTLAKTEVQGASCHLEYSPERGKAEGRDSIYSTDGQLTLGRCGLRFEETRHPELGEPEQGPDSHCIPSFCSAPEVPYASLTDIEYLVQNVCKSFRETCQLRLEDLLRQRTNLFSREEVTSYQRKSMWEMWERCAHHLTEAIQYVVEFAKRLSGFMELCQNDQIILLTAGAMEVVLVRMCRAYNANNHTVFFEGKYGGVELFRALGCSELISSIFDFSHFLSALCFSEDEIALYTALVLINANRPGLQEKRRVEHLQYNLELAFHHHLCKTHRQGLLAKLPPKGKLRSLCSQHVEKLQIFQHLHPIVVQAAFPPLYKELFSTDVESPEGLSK
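Using a luciferase readout, inhibitors were identified by reduced reporter activity in Drosophila cells coexpressing a copper-inducible Gal4–ROR gamma fusion and UAS-driven Photinus luciferase, incubated 20 hr after 700 uM copper sulfate.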
VP16 counter – VP16 counterscreen qHTS for inhibitors of ROR gamma transcriptional activity | 310,000 compounds, 3.5% hits | Potency, µM (doses to about 53.6 µM), inactives show top-dose activity, negative = inhibition, hits mostly inhibitors | Drosophila S2 Gal4-VP16 UAS-luciferase, luminescence, 20 h;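 further: Gal4-VP16 expression switched on by copper sulfate through the metallothionein promoter; nearly all actives have a fitted effect of over 50% in size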
KinaseGlo FLuc – Counterscreen for Luciferase (Kinase-Glo TM) Inhibition. 200,000 compounds, 0.28% hits. Luciferin 4-monooxygenase (Photuris pensylvanica), Q27757. AID 1379, 2008. Kinase-Glo luciferase, ATP luminescence, 8 min. Potency, µM (top dose mostly 38.3 µM), without a hit: top-dose activity change, negative = inhibition, most hits filed as inhibitors; further: nearly all actives have a fitted effect of over 60% in size
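Inhibition of Kinase-Glo luciferase light generation was assessed at 10 uM ATP in pH 7.2 imidazole buffer, with luminescence measured after eight minutes at ambient temperature.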
Numbers without * were called inactive; ? = inconclusive; nt = no result shown; [ ] = another dose, or the depositor's remark. The call rests on the fitted dose curve; in most records, active means well fitted curve in the direction sought with a large enough effect; inconclusive means small, poorly fitted or top-dose-only effect, or another doubt; inactive means no such curve, though single readings can be large; an effect the other way counts as inactive or inconclusive. On the % scale 0 is the no-effect control and ±100 the full control effect; potency means the concentration at half of the fitted maximal effect.

SMILES | RORgamma inh | VP16 counter | KinaseGlo FLuc
CC1CCN(S(=O)(=O)c2ccc(NC(=O)Cc3cccs3)cc2)CC1 | 20% | 8% | 0%
COc1ccc(CNc2nc(-c3ccc(C(=O)N(C)C)cc3)nc3ccccc23)c(OC)c1 | ? | -5% | -10%
CC(=O)N1C(=O)NC2=C(C(=O)CCC2)C1c1cccc([N+](=O)[O-])c1 (stereo not given) | -14% | -10% | nt
O=C(Nc1ccc(Cl)c(-c2nc3ccccc3[nH]2)c1)c1ccc2c(c1)OCO2 | ? | -1% | 0%
COc1ccc(NS(=O)(=O)c2ccc3c(c2)NC(=O)CO3)c(OC)c1 | 11% | 5% | nt
CC1CC(C)(C)NC(=S)N1CC(=O)N1CCN(Cc2ccccc2)CC1 (stereo not given) | -19% | 5% | -5%
Cc1ccc(NC(=S)NNC(=O)c2ccccc2O)c(C)c1 | 1% | 3% | 3%
O=C(Nc1ccc(N2CCN(C(=O)c3cccs3)CC2)cc1)c1ccccc1Cl | 29% | -5% | nt
CN(C)c1ccc(-c2c(C3C4C=CCCC4(C)C(=O)N3Cc3ccccc3)ccc3ccccc23)cc1 (stereo not given) | -1% | -1% | nt
COc1ncc2nc(-c3cc(F)cc(F)c3)c(=O)n(Cc3cccs3)c2n1 | 3% | -5% | -2%
CCOc1ccc(/C=N/NC(=O)c2ccc(Cn3cc([N+](=O)[O-])cn3)o2)cc1 | 4% | 25% | -15%
COc1ccc(/C=C2/CCCC(C(=O)C(F)(F)F)=C2O)cc1OC | 18µM* | ? | nt
Cc1ccccc1CSCCNC(=O)Nc1ccccc1 | ? | ? | -1%
Cc1cc([N+](=O)[O-])c(C)cc1-c1ccc(/C=N/NC(=O)c2cccnc2)o1 | 8.9µM* | ? | -1%
Cn1nnnc1N=N/C(=N/Nc1ccccc1)c1ccccc1 | 0.35µM* | 2.2µM* | nt
Cc1cc(C)cc(NC(=S)N(CCN(C)C)C(C)c2cccnc2)c1 (stereo not given) | 11µM* | 0%[10 µM] | -3%
CCOc1ccc(-c2nc(CSCC(=O)N3CCN(c4cccc(OC)c4)CC3)c(C)o2)cc1 | 11µM* | 11µM* | 4%
COc1ccc2[nH]c(-c3ccc(F)cc3F)cc(=O)c2c1 | -22% | 4% | -1%[39.9 µM]
CCc1ccc(NC(=O)CNS(=O)(=O)c2c(C)noc2C)cc1 | 27% | 3% | 2%
O=C1CN(C(=O)CSc2nnnn2-c2ccc(Cl)cc2)c2ccccc2N1 | 3.5µM* | -3% | -1%
Cc1ccc(C)c(S(=O)(=O)N2C(=S)NC(=O)C2C(C)C)c1 (stereo not given) | ? | 10% | -3%
Cc1cc(/C=N/NC(=O)c2ccccc2F)c(C)n1-c1ccccc1 | 13µM* | ? | -5%
O=C(NCc1ccccc1Cl)c1ccccc1Oc1ccccc1 | ? | -5% | -2%
CSc1nc(-c2ccco2)cc(C(F)(F)F)c1C#N | -26% | -4% | 0%
COc1ccc(Br)cc1/C=C/C(=O)NCC(=O)O | -2% | -6% | -3%
SMILES | RORgamma inh | VP16 counter | KinaseGlo FLuc
COc1ccccc1NC(=O)Cc1csc(NC(=S)Nc2ccc(C)cc2)n1 | 0.89µM* | 2.8µM* | 0%
CCN(C(=O)COC(=O)c1c(-c2ccccc2)noc1C)c1c(N)n(Cc2ccccc2)c(=O)[nH]c1=O | -3% | -10% | nt
Cc1ccc(C(=O)NC(=S)Nc2ccc(N3CCOCC3)cc2)c(C)c1 | 2.5µM* | 25µM* | 3%
Cc1cc(=O)n2cccc(O)c2n1 | 0.89µM* | 1.8µM* | 2%
CCC(Oc1ccccc1OC)C(=O)Nc1ccc2c(c1)OCO2 (stereo not given) | -7% | -3% | nt
Cc1cccc(C(=O)N/N=C2\CS(=O)(=O)N(C)c3ccsc32)c1 | ? | -26% | nt
O=C(Cn1cc2c(n1)CCCCC2)Nc1c(F)cc(F)cc1Br | 15% | 1% | nt
CCOC(=O)C(=O)Nc1cc(C)on1 | 30% | -22% | 13µM*
S=c1[nH]nc(COc2ccc(Cl)cc2Cl)n1-c1ccccc1 | -33%[1.91 µM] | 3.5µM* | nt
O=C(NCCNC(=O)c1ccco1)c1ccc(Cl)c(Cl)c1 | -36% | -8% | nt
Cc1cc(Cl)ccc1Oc1ccccc1C(=O)CC#N | ? | -22% | 2%
CC(C)(C)C(=O)Nc1ccccc1N1CCN(c2ccc(F)cc2)CC1 | 12% | 6% | nt
O=C(NC1CCN(c2ncccn2)CC1)c1c(F)cccc1F | -4% | 3% | nt
O=C(c1ccco1)N1N=C(c2ccc(Br)cc2)CC1(O)C(F)(F)F (stereo not given) | 7.1µM* | ? | 0%
COc1cccc(CNC(=O)CN2C(=O)CSc3ccc(S(=O)(=O)N4CCOCC4)cc32)c1 | -10% | -7% | nt
